Screening results deposited in PubChem BioAssay by National Center for Advancing Translational Sciences (NCATS).
GRP78 ERSR act: qHTS for Inducers of the Endoplasmic Reticulum Stress Response (ERSR) in Human Glioma: qHTS. U87-MG GRP78 promoter luciferase reporter, 16 h. Potency, µM, actives largely listed as activators. actives 0.02% (n = 420,000). AID 602332, 2012; also: series mostly up to about 76 µM; nearly all actives have a fitted effect of over 35% in size
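Stably transfected U87-MG glioma cells carrying a GRP78-based luciferase sensor; 16 h compound incubation. Luminescence end-point read 10 min after Bright-Glo addition at room temperature.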
PTHR1 ag: qHTS for PTHR1 Agonists: Primary Screen; actives 0.075% (n = 410,000); AID 743266, 2014; Parathyroid hormone/parathyroid hormone-related peptide receptor (Homo sapiens), Q03431; HEK293 GP2 PTHR1 cells, GloSensor cAMP luminescence, 1 h; Potency, µM (top dose mostly 115 µM), actives largely listed as activators; also: nearly all actives have a fitted effect of over 55% in size
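HEK-293-derived GP2 cells expressing PTHR1 and a GloSensor cAMP reporter, 3,000/well, plated overnight, given luciferin plus IBMX (each 0.5 mM as added) for 1 h at 37 °C, then compound for 1 h at 37 °C. Luminescence was read after 15 min at room temperature.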
GLS inhibitor: qHTS for Inhibitors of Glutaminase (GLS). Glutaminase kidney isoform, mitochondrial (Homo sapiens), O94925. GLS enzymatic activity, qHTS titration. Potency, µM (top dose mostly 45.5 µM), usual class: inhibitors. actives 0.21% (n = 410,000)
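Enzyme dispensed in phosphate buffer (45 mM, pH 8.2, 0.02% Tween-20), compounds pinned in, then 1 mM L-glutamine solution and the glutamate oxidase–HRP–Amplex Red mix added; fluorescence read immediately and again after 30 min at room temperature.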
12-LOX inh: Primary qHTS assay for inhibitors of human arachidonate 12S-lipoxygenase (ALOX12): Round 2; Polyunsaturated fatty acid lipoxygenase ALOX12 (Homo sapiens), P18054; purified 12hLO, xylenol orange hydroperoxide absorbance; Potency, µM (highest dose often 108 µM), hits mostly inhibitors; actives 1.1% (n = 580,000); AID 1671190, 2021
Target sequence (P18054 whole entry, looked up): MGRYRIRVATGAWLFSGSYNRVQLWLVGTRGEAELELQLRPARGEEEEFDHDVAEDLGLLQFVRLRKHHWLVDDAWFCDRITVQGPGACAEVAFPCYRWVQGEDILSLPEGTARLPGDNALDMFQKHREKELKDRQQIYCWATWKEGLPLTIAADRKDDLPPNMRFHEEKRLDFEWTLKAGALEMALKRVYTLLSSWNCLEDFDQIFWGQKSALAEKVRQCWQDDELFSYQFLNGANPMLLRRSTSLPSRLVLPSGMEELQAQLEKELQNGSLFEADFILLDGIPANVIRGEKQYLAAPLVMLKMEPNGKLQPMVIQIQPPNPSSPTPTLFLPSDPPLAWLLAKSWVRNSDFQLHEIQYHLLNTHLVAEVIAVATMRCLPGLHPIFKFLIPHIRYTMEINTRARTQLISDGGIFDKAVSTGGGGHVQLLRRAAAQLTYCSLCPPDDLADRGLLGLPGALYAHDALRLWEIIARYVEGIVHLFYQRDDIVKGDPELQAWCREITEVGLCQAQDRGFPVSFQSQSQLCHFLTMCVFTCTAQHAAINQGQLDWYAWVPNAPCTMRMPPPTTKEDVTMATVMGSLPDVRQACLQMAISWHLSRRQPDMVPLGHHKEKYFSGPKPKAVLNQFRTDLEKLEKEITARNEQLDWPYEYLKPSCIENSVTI
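Purified human 12hLO (150 nM final) in 25 mM Hepes, 0.01% Triton X-100, pH 7.0 was preincubated 15 min at room temperature with compound. Then 40 uM arachidonic acid was added, 30 min. Hydroperoxide was read by Fe-XO absorbance ratio 573/405 nm.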
GLP1R inv ag: qHTS of GLP-1 Receptor Inverse Agonists (Inhibition Mode); actives 1.6% (n = 410,000); AID 624417, 2012; Potency, µM (highest dose often 38.3 µM), hits mostly inhibitors; HEK293 GLP-1R CRE-luciferase, luminescence, 24 h; GLP-1R form is constitutively active; Glucagon-like peptide 1 receptor (Homo sapiens), P43220; also: nearly all actives have a fitted effect of over 55% in size
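GLP-1R inverse agonism mode: basal reporter luminescence in engineered HEK293 cells measured after one day of compound exposure at 37 deg C, with a 12 min room-temperature detection step.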
GLP-1R agonist: qHTS of GLP-1 Receptor Agonists; Potency, µM (highest dose often 45.6 µM), usual class: activators; AID 624172, 2012; HEK293 GLP-1R CRE-luciferase, luminescence, 4-6 h; cells express a hypersensitive GLP-1R form; actives 0.007% (n = 380,000)
Large screens that a line does not name were inactive; ! = a repeat was not active. Only some compounds are listed: those with a hit (about 2.3% of all), similar ones and a draw of the others. Calls follow the shape of the dose curve; as a rule, active = well fitted curve in the direction sought with a large enough effect; inconclusive = small, poorly fitted or top-dose-only effect, or another doubt; inactive = no such curve, though single readings can be large; an effect the other way counts as inactive or inconclusive.

Cc1ccc(S(=O)(=O)c2nc(-c3ccco3)oc2SCC(C)C)cc1	12-LOX inh inconclusive, GLP1R inv ag inconclusive (no result: GLP-1R agonist)
CCCCNCCCOc1ccc(C)cc1Br	PTHR1 ag inconclusive, GLP1R inv ag inconclusive
CC1=C(SCc2ccccc2)C(=O)c2ccccc2C1=O	12-LOX inh 13µM, GLP1R inv ag inconclusive
COc1ccc(-c2nc(C(C)C)nc3c2CCN(C(=O)c2ccc(C(F)(F)F)cc2)CC3)cc1	none (no result: GRP78 ERSR act, PTHR1 ag, GLS inhibitor, GLP1R inv ag, GLP-1R agonist)
FC(F)Oc1ccc(NC(=S)NC2CCCCCCC2)cc1	12-LOX inh inconclusive, GLP1R inv ag 4.5µM
O=C(NNc1ccccc1)C(=O)NNS(=O)(=O)c1ccc([N+](=O)[O-])cc1	GLS inhibitor inconclusive, 12-LOX inh inconclusive, GLP1R inv ag 3.2µM
O=C(Nc1cccc(S(=O)(=O)Nc2ccccc2F)c1)c1ccc2ccccc2n1	12-LOX inh inconclusive, GLP1R inv ag inconclusive
COc1ccc2c(c1)OC[C@H]1[C@H]2N2C(=O)CN(Cc3ccc(Cl)cc3)C(=O)[C@@]2(C)[C@H]1c1ccccc1	12-LOX inh inconclusive, GLP1R inv ag 11µM
O=C(C[C@H]1C[C@H](C(=O)N2CCOCC2)[C@@]2(CCC3CCCC3)c3[nH]c4cc(-c5ccco5)ccc4c3CCN2C1=O)NCCC1=CCCCC1	GLP1R inv ag 10µM (no result: 12-LOX inh)
O=C(CSc1ncnc2ccccc12)Nc1ccccc1OC(F)F	none (no result: GRP78 ERSR act, PTHR1 ag, GLS inhibitor, GLP1R inv ag, GLP-1R agonist)
CC(C)S(=O)(=O)C1=NSC2=NC(=O)/C(=C\c3ccc(-c4cccc(C(=O)O)c4)o3)C(=N)N21	12-LOX inh inconclusive
C=C(C)Cn1c(SCCO)nc2c1c(=O)[nH]c(=O)n2C	none (no result: GRP78 ERSR act, PTHR1 ag, GLS inhibitor, GLP1R inv ag, GLP-1R agonist)
Cc1ccc2c(c1)C(=O)N1[C@H]3c4cc(Br)ccc4OC[C@@H]3[C@H](c3ccccc3)[C@]1(C)C(=O)N2	none
CCN(CC)CCCNC(=O)CCC(=O)Nc1ccc2nc(N3CCC(C)CC3)cc(C)c2c1	12-LOX inh inconclusive, GLP1R inv ag 7.08µM
COc1cc(NS(=O)(=O)c2ccc(NC(=S)NC(=O)C(C)(C)C)cc2)nc(OC)n1	PTHR1 ag inconclusive, 12-LOX inh inconclusive
COc1ccc(OCCN2CCN(C(=O)c3ccc(OC)cc3)CC2)cc1	none
c1ccc(OCCCCN2CCC(c3nc4ccccc4s3)CC2)cc1	12-LOX inh 0.89µM (no result: GRP78 ERSR act, PTHR1 ag, GLS inhibitor, GLP1R inv ag, GLP-1R agonist)
Cc1nc(N2CCN(c3ccccn3)CC2)c2c(C)c(C(=O)Nc3ccc(Cl)cc3)sc2n1	none
Cc1ccc(NC(=O)CN(C)C(=O)c2cc(-c3ccco3)nc3ccccc23)cc1	GLS inhibitor inconclusive, 12-LOX inh 7.08µM, GLP1R inv ag inconclusive
Cc1nc(N2CCN(c3ccccn3)CC2)c2c(C)c(C(=O)N3CCN(c4ccc(F)cc4)CC3)sc2n1	GLP1R inv ag inconclusive
COCCCNCCCCOc1ccc(Br)cc1C	12-LOX inh inconclusive, GLP1R inv ag 2.8µM
CCCCNC(=S)NC1CCCC1	GLP1R inv ag inconclusive
COc1ccc(CNC(=O)c2c(C)oc3c2C(=O)c2ccccc2C3=O)cc1	GRP78 ERSR act inconclusive, 12-LOX inh inconclusive
N#Cc1nc(COc2ccc(F)cc2)oc1NCc1ccc(F)cc1	none (no result: GRP78 ERSR act, PTHR1 ag, GLS inhibitor, GLP1R inv ag, GLP-1R agonist)
Cc1ccc(NC(=O)C2CCN(c3ncnc4sc(C)c(C)c34)CC2)cc1S(=O)(=O)N(C)C	GLP1R inv ag inconclusive
CO[C@@H]1CO[C@H]2[C@@H]1OC[C@@H]2NC(=S)Nc1ccc(Cl)cc1	12-LOX inh 79µM (no result: GRP78 ERSR act, PTHR1 ag, GLS inhibitor, GLP1R inv ag, GLP-1R agonist)
Nn1c(=S)[nH]nc(Cc2ccc(O)cc2)c1=O	12-LOX inh inconclusive
C=CCNC(=S)N/N=C/c1ccc(-c2ccc(OC)cc2)o1	GLS inhibitor inconclusive, 12-LOX inh 40µM, GLP1R inv ag inconclusive
CC1CCC/C(=N\NC(=O)Nc2ccccc2)C1 (stereo unspecified)	none
O=C1Nc2ccccc2CCC1n1nc(-c2ccccc2F)ccc1=O (stereo unspecified)	none (no result: GRP78 ERSR act, PTHR1 ag, GLS inhibitor, GLP1R inv ag, GLP-1R agonist)
Cc1ccc(OCc2nc3ccccc3n2Cc2ccccc2Cl)cc1	GLP1R inv ag 13µM
Cc1cccc(NC(=S)N/N=C2/CCCC(C)C2)c1 (stereo unspecified)	12-LOX inh 35µM (no result: GRP78 ERSR act, PTHR1 ag, GLS inhibitor, GLP1R inv ag, GLP-1R agonist)
CC(C)=CCc1c2c(c3occ(-c4ccc(O)c(O)c4)c(=O)c3c1O)C=CC(C)(C)O2	12-LOX inh 40µM!, GLP1R inv ag inconclusive
Cc1cccnc1NC(=O)CN1C(=O)COc2ccc(Cl)cc21	12-LOX inh 12.6µM
O=C(CCOc1cccc(Br)c1)Nc1ccc(F)c(S(=O)(=O)N2CCOCC2)c1	GLP1R inv ag 10µM
Cc1cccc(Cn2c(C(=O)OC(C)C)cc3c2ccn3C)c1	GLP1R inv ag 5µM
CCN(CC)C(=O)[C@H]1CC(CC(=O)NCCC2=CCCCC2)C(=O)N2CCc3c([nH]c4ccc(OC)cc34)[C@]12C (stereo partly specified)	GLP1R inv ag inconclusive
N=C1/C(=C/c2ccc(-c3cccc(C(=O)O)c3)o2)C(=O)N=C2SC=C(c3ccccc3)N12	GLS inhibitor 22µM, 12-LOX inh 28µM, GLP1R inv ag inconclusive
Cn1c(-c2sccc2OCc2ccc(Cl)cc2Cl)n[nH]c1=S	12-LOX inh 28µM, GLP1R inv ag inconclusive
CC(C)(C)NC(=S)N/N=C\c1ccc(-c2ccc([N+](=O)[O-])cc2)o1	12-LOX inh 45µM
Cc1ccc(-c2nn3c(c2C)NC(=O)CC3C(=O)Nc2ccc3c(c2)OCO3)cc1 (stereo unspecified)	none (no result: GRP78 ERSR act, PTHR1 ag, GLS inhibitor, GLP1R inv ag, GLP-1R agonist)
Cc1cccc(C2(c3cccc(C)c3)CC2C(=O)Nc2ccc([N+](=O)[O-])cc2O)c1 (stereo unspecified)	12-LOX inh inconclusive, GLP1R inv ag 2.51µM
